Source: PubChem
The full list was thinned out, with hits kept by preference.
KDM5B inhibitor – inhibitors of human KDM5B histone demethylase; KDM5B demethylase, FDH-coupled NADH fluorescence (FDH is formaldehyde dehydrogenase); Potency, µM (titrated, usually from 57.7 µM), actives largely listed as inhibitors; 220,000 compounds, 2.6% hits; active = well fitted inhibition curve with a large enough effect; also: 0% is about no effect; nearly all actives have a fitted effect of over 70% in size
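Compound dilutions met 200 nM (final) KDM5BΔAP for 10 min at room temperature before substrate addition. The substrate mix held 12.5 µM H3K4me3 with cofactors 25 µM α-ketoglutarate and 50 µM Fe²⁺. NADH signal gain over 30 min defined activity.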
An asterisk follows results filed as active; i = inactive. Potency is read from the fitted curve at half-maximal effect.

SMILES	KDM5B inhibitor
CN1CCC2(C1)CN(Cc1ccccc1)c1ccc(C(=O)NC3COC3)cc12 (stereo not given)	39.8µM*
CC(=O)N1CCCN(c2ncnc3c2CN(C2CCCNCC2)C(=O)CN3C)CC1 (stereo not given)	i
Cc1cccc(Cn2nnc3c(=O)n(Cc4nc(-c5ccccc5C)no4)cnc32)c1	i
O=C1[C@@H]2C[C@@H](CN2Cc2ccnc3ccccc23)Oc2ccccc2N1CC1CC1	35.5µM*
CC(C)n1c(CNC(=O)C[C@H]2NC(=O)c3ccccc3NC2=O)nc2ccccc21	28.2µM*
Cc1ccc2c(C(=O)N3CCOCC3)cc(NC(=O)C(C)C)cc2n1	22.4µM*
CCNC(=O)c1ccc(CC2CCN(C(C)=O)CC2)cc1	i
Cc1ccc(-c2nc(Cn3cnc4ccsc4c3=O)co2)cc1	i
COc1ccc(OC)c(-c2csc(NC(=O)c3nn(C)c(=O)c4ccccc34)n2)c1	i
COc1ccc(NC(=O)c2cc3n(n2)CC(c2ccc4c(c2)OCO4)OC3)cc1OC (stereo not given)	i
CCCCN(C)CCC(=O)Nc1cccc(F)c1	i
Cc1ccc(NS(=O)(=O)c2cc(C)c(C(=O)O)s2)cc1C	i
Cc1cc(C)cc(-c2ccccc2C=O)c1	i
Cc1nn2c(c1-c1ccccc1C(C)C)N(CCC(C)C)CCC2	17.8µM*
COc1cc(F)ccc1-c1ccnc2nc(CCc3ccccc3)nn12	25.1µM*
CCCCc1ccc(C(=O)O)cc1	i
O=C(NCC(=O)N1CCSCC1)C1CCCN(S(=O)(=O)c2ccc(Cl)cc2)C1 (stereo not given)	i
CCN1CCN(C(=O)c2ccc(-c3nnc4ccc(NC(=O)C5CC5)cn34)cc2)CC1	28.2µM*
COc1ccc(OC)c([S+](=O)([O-])c2nnn3c2nc(NCc2ccc(F)cc2)c2ccccc23)c1	i
CC(=O)N1CCN(C(=O)CCn2c(-c3ccccc3)cc3ccccc32)CC1	i
COc1ccc2c(C)c(CC(=O)Nc3cccc(C(C)=O)c3)c(=O)oc2c1C	i
COc1ccc(S(=O)(=O)N2CCC(C(=O)NCc3cccnc3)CC2)cc1OC	i
O=C1C2CCCN2C(=O)N1Cc1coc(-c2ccccc2)n1 (stereo not given)	i
Cn1c(C=O)ccc1-c1ccc(F)cc1	i
CCCn1c(=O)n(CC(=O)Nc2ccc(F)cc2)c(=O)c2c1nc(C)n2CCOC	i
SMILES	KDM5B inhibitor
O=C(C1CCCN(C2CCN(c3ncccn3)CC2)C1)N1CCOCC1 (stereo not given)	20µM*
COCc1ccc2c(c1)c(OC(C)(C)C(=O)N1CCN(CCO)CC1)nn2Cc1cccnc1	i
CCS(=O)(=O)CC(=O)NC(C)c1ccc(OCCC(C)C)cc1 (stereo not given)	i
CC(C)Cn1cnc2c1c(=O)n(CC(=O)Nc1cccc(C(F)(F)F)c1)c(=O)n2Cc1ccccc1	i
Cc1ccc(C2=CC(c3ccccc3C)n3nnnc3N2)cc1 (stereo not given)	i
O=C(NC1CC1)c1ccc2cncn2c1	31.6µM*
CCN(CC)C(=S)SC/C(=N/Nc1ccc(Br)cc1)c1ccccc1	i
Cc1ccc(-c2ccc(=O)n(CC(=O)Nc3ccc(F)c(Cl)c3)n2)cc1C	i
NCCC(=O)N1Cc2ccccc2CC2(CCCCN2CC2CCNCC2)C1 (stereo not given)	i
O=C(CSc1nc2ccccc2[nH]1)N1CCN(S(=O)(=O)c2ccccc2)C1	i
CNC(=O)c1cc(-c2ccc(OC)c(OC)c2)cc2c1OCCN2Cc1cccnc1	31.6µM*
CCCCn1nc(C(=O)N2CCSCC2)c2ccccc2c1=O	i
CC(C)c1cc(CN(C)Cc2cn[nH]c2-c2ccc(F)cc2)no1	28.2µM*
O=C(NC1CC1)C1CCCN(C(=O)c2ccc3cc[nH]c3c2)C1 (stereo not given)	i
O=C1CO[C@H]2CN(Cc3ccc4c(c3)OCO4)C[C@H]2N1Cc1ccc(F)cc1	i
CCC(CC)C(=O)Nc1c(C)cc(C)cc1C	i
Cn1nccc1C(=O)N1CCNc2cnc(Nc3ccccc3)nc2C1	i
CCc1ccc2oc(C(=O)Nc3ccc(C)c(Cl)c3)cc(=O)c2c1	i
COc1ccc(-c2noc(C(=O)O)c2[C@@H](C)NC(=O)c2cccn2C)cc1	39.8µM*
CC(C)(C)c1ccc(C(=O)NC(Cc2c[nH]c3ccccc23)C(=O)O)cc1 (stereo not given)	i
O=C(NCc1ccc(Cl)cc1)c1nc(Cc2c[nH]c3ccccc23)no1	i
Cc1ccccc1COc1ccc2c(=O)c(-c3ccccc3)coc2c1	i
Cn1ccnc1CN1C[C@@H]2C[C@H]1C(=O)N(CC1CC1)c1ccccc1O2	i
O=C(C1CC1)N1CCC(Oc2cnc3c(ccn3-c3cncnc3)c2)CC1	i
Cc1ccccc1C(=O)NCC(=O)NCCc1c[nH]c2ccccc12	i
SMILES	KDM5B inhibitor
COc1cc(C(=O)N(Cc2cccnc2)Cc2cc3cc(C)ccc3[nH]c2=O)cc(OC)c1OC	i
COc1ccc(-c2cc3c(cn2)CN(CCc2ccccc2)CCN3)cc1OC	35.5µM*
Cc1ccc(NC(=O)Nc2ccc(C)n(CC(=O)Nc3ccc(C)cc3C)c2=O)cc1	i
CC(C)n1nc(C(=O)NCc2cccs2)c2ccccc2c1=O	i
O=C(Cc1n[nH]c(=O)c2ccccc12)NCC1(N2CCCCC2)CCCCC1	i
CN(C)Cc1nnc(C2CC(Nc3cncc(C(=O)N(C)C)n3)C2)n1C (stereo not given)	28.2µM*
COc1ccccc1-c1nnc(C2CCN(C(=O)c3ccc(C)cc3)CC2)o1	i
CC1=C[C@@H](CN2CCN(c3ccccn3)CC2)[C@H](C(C)C)C[C@H]1Cc1nnc(-c2cncn2C)o1	i
COc1cc(NC(=O)Cn2c(-c3ccc(F)cc3)nc(C)c(CCO)c2=O)cc(OC)c1OC	i
Cc1ccc(C(=O)NCC(F)(F)F)cc1N	i
CC(N)(CCc1ccccc1)C(=O)O (stereo not given)	i
COc1cccc(C(=O)Nc2nnc(CCc3ccccc3)s2)c1	i
COc1ccc(CN2C[C@@H](F)[C@@H](OCc3nc4ccccc4[nH]3)C2)cc1	i
Cc1ccc(CNC(=O)C2(CCO)CCN(Cc3ccccc3)C2)o1 (stereo not given)	i
Cc1ccc2[nH]c(=O)c(CCC(=O)NC3CCN(Cc4ccccc4)CC3)cc2c1	25.1µM*
COCc1nnc(NC(=O)C2c3ccccc3C(=O)N(CC(C)C)C23CCCCC3)s1 (stereo not given)	i
COc1ccc(-c2nc(-c3ccccc3)nc3c2CN(C(=O)c2ccccc2C)CC3)cc1	i
CN1CCC(CNc2ncc(C(C)(C)C(=O)O)c(N3CCOCC3)n2)CC1	i
CC(=O)Nc1ccc(NC(=O)CCc2nc(-c3ccc(C)n(C(C)C)c3=O)no2)cc1	i
O=C(NCc1ccccn1)C1c2ccccc2C(=O)N(C2CCCCC2)C12CCCCC2 (stereo not given)	i
Cc1occc1C(=O)Nc1nc(CC(=O)Nc2ccc(C(C)C)cc2)cs1	i
CC(=O)N1CCN(C(=O)CCc2ncc(-c3ccccc3)o2)CC1	i
Cc1ccc(-c2ccc3nnc(CNC(=O)c4ccoc4)n3n2)cc1C	15.8µM*
CCc1nc(C)sc1C(=O)N1C[C@@H](C(=O)O)[C@H](c2cccc(OC)c2)C1	i
O=C(CCc1nc2ccc(Cl)cc2[nH]1)N1CCc2c(nc3cc(-c4ccccc4)[nH]n3c2=O)C1	31.6µM*
CCc1ccc2c(c1)C(O)(CC(=O)c1ccc(F)cc1)C(=O)N2 (stereo not given)	i
